Test results as given in PubChem BioAssay.
Records with an inconclusive call do not appear. Activity calls are given as the source filed them.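 The calls were made as follows, unless noted: active = inhibition above 50%, about 3 SD of the validation set; inactive = the rest.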 Peptide text beside a SMILES is read from it. * marks the point of attachment. Boc = CC(C)(C)OC(=O)*; OBn = c1ccc(CO*)cc1

How the values were obtained:
[1] = yeast TOR pathway RPL19A-GFP modulators, primary screen, cell-based, S. cerevisiae, multiplex flow cytometry (AID 1862; in the data active = percent of DMSO control GFP below about 86%;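 also: lower values mimic rapamycin by blocking the RPL19A rise seen in DMSO cells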); conditions: S. cerevisiae RPL19A-GFP strain, flow cytometry fluorescence, 3 h; at 10 µM; stronger effect = lower value
[2] = modulators of MEP2-GFP levels in yeast, primary screen, S. cerevisiae, multiplex flow cytometry (AID 1867;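 active = GFP response, as percent of the DMSO control, above the screen-wide mean plus 3 SD, about 139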;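 also: median GFP channel fluorescence of barcode-gated MEP2-GFP cells measured by flow cytometry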); conditions: S. cerevisiae MEP2-GFP strain, 3 h, at 10 µM, stronger effect = higher value, 100% means same as DMSO wells
[3] = modulators of CIT2-GFP expression in yeast, primary screen, S. cerevisiae, GFP fusion, multiplex flow cytometry (AID 1870;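 active = percent response above a set limit, the screen-wide mean plus 3 SD, cut at about 130% in these data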;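 also: barcoded CIT2-GFP strain pooled with four other GFP strains with rapamycin as positive control; median GFP fluorescence per well over plate mean of DMSO wells so 100% = DMSO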); conditions: 3 h, at 10 µM, stronger effect = higher value
[4] = modulators of LAP4-GFP expression in yeast, primary screen, S. cerevisiae, multiplex flow cytometry (AID 1873;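 active = GFP signal, as percent of the solvent control, above the screen mean plus 3 SD, about 149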); conditions: 3 h, at 10 µM, stronger effect = higher value
[5] = modulators of AGP1-GFP expression in yeast TOR pathway, primary screen, cell-based, multiplex flow cytometry, S. cerevisiae (AID 1887;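 active = GFP signal above the screen-wide mean plus 3 SD, that is over about 124.5% of the solvent control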;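 also: AGP1-GFP fusion strain of S. cerevisiae within a five-strain barcoded multiplex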); conditions: 3 h, at 10 µM, stronger effect = higher value
[6] = inhibitors of CD8+ T cell-vesicle binding, pilot screen, LFA-1/ICAM-1 modulator project, MLPCN validation set, flow cytometry (AID 2523;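 active = response below a set limit, under 55% cells CD8-positive and vesicle-bound, and CD8 cells' 90th-percentile brightness under 279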;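 as to vesicle binding response: mean PE anti-B7-1 fluorescence of CD8+ cells relative to row control; 100% = QL9-loaded vesicles with DMSO vehicle in the same plate row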); conditions: 2C mouse CD8+ T cells, at 7 µM, stronger effect = lower value; double positive events: measured here: CD8+/vesicle+ event percentage
[7] = target: Integrin beta-1 (Homo sapiens) + Integrin alpha-4 (Homo sapiens) (UniProt P13612+P05556); experiment: inhibition of HUTS-21 binding to VLA-4, pilot screen, VLA-4 allosteric modulator project, U937 cells, HUTS-21 mAb, flow cytometry, validation set (AID 2674); conditions: HUTS-21 LIBS mAb binding, at 6.7 µM, stronger effect = higher value, binding induced by LDV ligand;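 also: antibody binding induced by the VLA-4 ligand LDV present at three times its Kd; 0% = LDV ligand with antibody and no compound and 100% = antibody without LDV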
Integrin beta-1 (Homo sapiens) + Integrin alpha-4 (Homo sapiens), sequence (P05556 whole entry, looked up): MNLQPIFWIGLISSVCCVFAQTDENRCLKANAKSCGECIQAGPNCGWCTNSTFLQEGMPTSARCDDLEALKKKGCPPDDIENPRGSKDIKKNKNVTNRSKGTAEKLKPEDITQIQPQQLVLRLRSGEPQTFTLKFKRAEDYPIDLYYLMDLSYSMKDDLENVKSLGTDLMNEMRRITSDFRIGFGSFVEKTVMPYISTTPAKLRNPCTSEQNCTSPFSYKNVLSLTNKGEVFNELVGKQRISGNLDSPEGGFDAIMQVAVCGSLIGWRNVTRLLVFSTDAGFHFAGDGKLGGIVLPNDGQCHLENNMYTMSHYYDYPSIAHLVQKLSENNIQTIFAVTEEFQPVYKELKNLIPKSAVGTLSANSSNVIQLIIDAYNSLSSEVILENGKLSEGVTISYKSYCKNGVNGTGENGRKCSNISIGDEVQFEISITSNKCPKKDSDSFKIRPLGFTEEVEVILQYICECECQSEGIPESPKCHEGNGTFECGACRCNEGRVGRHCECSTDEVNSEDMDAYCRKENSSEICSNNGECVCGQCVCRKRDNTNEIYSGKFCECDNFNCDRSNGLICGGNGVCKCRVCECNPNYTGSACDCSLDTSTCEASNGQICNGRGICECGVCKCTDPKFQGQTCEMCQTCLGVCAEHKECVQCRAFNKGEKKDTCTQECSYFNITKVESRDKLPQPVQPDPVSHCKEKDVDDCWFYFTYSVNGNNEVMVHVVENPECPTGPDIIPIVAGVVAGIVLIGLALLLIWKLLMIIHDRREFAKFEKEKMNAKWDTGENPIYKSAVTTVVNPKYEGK
Integrin beta-1 (Homo sapiens) + Integrin alpha-4 (Homo sapiens), sequence (P13612 whole entry, looked up): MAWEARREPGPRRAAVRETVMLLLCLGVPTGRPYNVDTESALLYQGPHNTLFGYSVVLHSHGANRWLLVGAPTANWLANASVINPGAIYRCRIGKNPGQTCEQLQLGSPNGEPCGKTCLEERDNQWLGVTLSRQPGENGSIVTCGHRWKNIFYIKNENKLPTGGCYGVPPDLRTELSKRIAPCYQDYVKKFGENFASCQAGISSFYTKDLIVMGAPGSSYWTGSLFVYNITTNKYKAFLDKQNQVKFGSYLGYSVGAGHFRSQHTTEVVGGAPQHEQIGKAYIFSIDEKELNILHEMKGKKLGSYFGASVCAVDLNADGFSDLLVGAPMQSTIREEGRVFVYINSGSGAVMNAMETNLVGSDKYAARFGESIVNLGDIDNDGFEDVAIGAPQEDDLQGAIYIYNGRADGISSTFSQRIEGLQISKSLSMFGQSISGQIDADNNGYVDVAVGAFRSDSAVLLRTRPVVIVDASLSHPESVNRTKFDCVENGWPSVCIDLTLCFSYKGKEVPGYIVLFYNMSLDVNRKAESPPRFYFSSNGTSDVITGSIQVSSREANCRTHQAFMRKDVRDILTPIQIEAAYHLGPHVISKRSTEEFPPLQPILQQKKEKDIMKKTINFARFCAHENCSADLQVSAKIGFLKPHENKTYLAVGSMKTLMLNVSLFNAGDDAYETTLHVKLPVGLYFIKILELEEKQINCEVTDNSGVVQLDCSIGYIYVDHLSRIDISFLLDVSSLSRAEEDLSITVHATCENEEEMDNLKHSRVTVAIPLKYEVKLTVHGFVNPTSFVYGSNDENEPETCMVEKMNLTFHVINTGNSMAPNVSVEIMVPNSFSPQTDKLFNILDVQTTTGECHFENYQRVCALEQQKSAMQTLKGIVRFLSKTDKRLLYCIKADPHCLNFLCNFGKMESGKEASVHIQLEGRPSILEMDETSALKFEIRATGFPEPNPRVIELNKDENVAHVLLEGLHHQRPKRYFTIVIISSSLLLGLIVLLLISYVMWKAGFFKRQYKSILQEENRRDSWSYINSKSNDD

[8] = superoxide lowering in aged yeast cells, pilot screen, validation compound set (AID 2706;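 active = superoxide response below 65% of plate, a cut near 3 SD across the whole screen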;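 also: yeast exposed to compound for one week at 30 degrees C before staining; 100% = mean of all compound wells on the same plate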); conditions: S. cerevisiae aging, superoxide DHE fluorescence; at 10 µM, stronger effect = lower value
[9] = target: Beta-adrenergic receptor kinase 1 (Homo sapiens) (UniProt P25098); experiment: GRK2 binders displacing RNA aptamer, biochemical, validation, human GRK2, bead flow cytometry (AID 488806;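 active = aptamer binding inhibition above 30%, about 3 SD of noise from non-fluorescent compounds; inactive = inhibition at or below 30%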); conditions: bead-bound GRK2, FAM-aptamer displacement, at 10 µM, stronger effect = higher value
Beta-adrenergic receptor kinase 1 (Homo sapiens), sequence (P25098 whole entry, looked up): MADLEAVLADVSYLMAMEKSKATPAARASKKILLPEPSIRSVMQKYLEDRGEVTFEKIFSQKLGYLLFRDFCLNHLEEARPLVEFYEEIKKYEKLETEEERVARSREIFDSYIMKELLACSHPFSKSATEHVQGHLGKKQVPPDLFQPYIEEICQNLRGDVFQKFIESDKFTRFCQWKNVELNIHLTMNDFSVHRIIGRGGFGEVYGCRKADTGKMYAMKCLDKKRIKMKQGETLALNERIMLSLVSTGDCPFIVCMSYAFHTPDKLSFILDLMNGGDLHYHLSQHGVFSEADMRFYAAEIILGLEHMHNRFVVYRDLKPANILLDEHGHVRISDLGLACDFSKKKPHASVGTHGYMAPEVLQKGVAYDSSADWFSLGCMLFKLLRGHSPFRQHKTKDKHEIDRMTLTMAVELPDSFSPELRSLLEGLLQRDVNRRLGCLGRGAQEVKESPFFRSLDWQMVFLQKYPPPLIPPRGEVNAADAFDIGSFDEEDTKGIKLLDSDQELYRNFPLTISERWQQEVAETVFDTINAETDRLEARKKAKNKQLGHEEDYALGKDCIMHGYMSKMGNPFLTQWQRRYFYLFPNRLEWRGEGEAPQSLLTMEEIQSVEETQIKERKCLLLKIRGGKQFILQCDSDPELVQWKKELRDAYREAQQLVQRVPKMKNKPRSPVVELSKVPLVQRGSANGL

[10] = target: AP-2 complex subunit beta (Homo sapiens) (UniProt P63010); experiment: inhibitors of arrestin peptide binding to AP2, pilot screen, biochemical, validation set, GST-AP2 beads, flow cytometry (AID 504541;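 active = inhibition above 54%, about 3 SD of non-fluorescent compounds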;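 also: AP2 carries R879A mutation and is captured from E. coli lysate; bead-bound FITC arrestin peptide fluorescence measuring arrestin peptide binding to AP2; 0% = DMSO wells and 100% = excess unlabeled arrestin peptide control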); conditions: FITC arrestin peptide, at 10 µM, stronger effect = higher value, AP2 beta2 appendage fragment, R879A mutant
AP-2 complex subunit beta (Homo sapiens), sequence (P63010 whole entry, looked up, the tested form may be a part, one chain of several): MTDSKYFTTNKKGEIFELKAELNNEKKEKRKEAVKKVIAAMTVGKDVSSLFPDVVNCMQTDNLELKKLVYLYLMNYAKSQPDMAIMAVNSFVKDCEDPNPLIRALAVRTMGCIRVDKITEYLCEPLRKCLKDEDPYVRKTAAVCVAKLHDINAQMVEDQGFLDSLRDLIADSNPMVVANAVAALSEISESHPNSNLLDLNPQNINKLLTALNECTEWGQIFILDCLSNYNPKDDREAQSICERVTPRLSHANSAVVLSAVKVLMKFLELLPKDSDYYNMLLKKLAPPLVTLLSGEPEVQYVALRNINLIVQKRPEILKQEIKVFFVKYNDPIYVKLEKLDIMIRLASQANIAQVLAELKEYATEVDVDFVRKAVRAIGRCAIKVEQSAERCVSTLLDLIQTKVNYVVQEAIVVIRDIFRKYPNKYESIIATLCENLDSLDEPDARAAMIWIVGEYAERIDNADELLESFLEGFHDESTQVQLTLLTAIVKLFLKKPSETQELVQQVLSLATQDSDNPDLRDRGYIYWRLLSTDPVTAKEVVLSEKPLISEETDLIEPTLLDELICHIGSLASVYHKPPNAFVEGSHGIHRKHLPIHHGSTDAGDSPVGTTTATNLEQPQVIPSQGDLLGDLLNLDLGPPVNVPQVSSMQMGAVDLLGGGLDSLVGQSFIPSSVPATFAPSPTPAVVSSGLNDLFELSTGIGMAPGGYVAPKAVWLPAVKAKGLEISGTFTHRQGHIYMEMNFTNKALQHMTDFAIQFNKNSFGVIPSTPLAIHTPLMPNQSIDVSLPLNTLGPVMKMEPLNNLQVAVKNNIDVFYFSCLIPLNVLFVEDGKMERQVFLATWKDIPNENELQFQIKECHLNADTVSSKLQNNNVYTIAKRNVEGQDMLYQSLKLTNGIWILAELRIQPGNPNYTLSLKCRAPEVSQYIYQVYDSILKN

[11] = yeast V-ATPase proton transport modulators, S. cerevisiae, pHLuorin, HTS validation (AID 504600; in the data active = response above about 15%;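 also: plate controls were DMSO for no effect and reference compound for full effect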); conditions: S. cerevisiae pHLuorin cytosolic pH, at 10 µM, stronger effect = higher value
[12] = tested on: anti-desmoglein-3 scFv antibody binding to human DSG3; experiment: inhibitors of anti-DSG3 scFv binding to DSG3, pilot screen, biochemical, validation compound set, bead-based, flow cytometry (AID 588368;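 active = binding below the plate cutoff, the plate median minus 3 SD, with a reading above zero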;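 also: signal is the median channel fluorescence of bead-bound GFP antibody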); conditions: Protein G beads, DSG3-Fc, scFv-GFP binding, at 10 µM, stronger effect = lower value
[13] = inhibitors of fungal efflux pumps CDR1, CDR2, MDR1, pilot screen, validation compound set, multiplex, phenotypic (AID 588506;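 active = efflux inhibition above 0.42, the validation set average plus 4 SD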;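 also: Nile Red retained in cells so higher fluorescence means more efflux inhibition; 0 = negative control wells and 1 = enniatin B 25 µM full block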); conditions: S. cerevisiae pump-expressing triplex, Nile Red efflux flow cytometry; at 10 µM; stronger effect = higher value; the pumps come from Candida albicans
[14] = target: ATP-binding cassette sub-family B member 6 (Homo sapiens) (UniProt Q9NP58); experiment: ABCB6 transporter inhibitors, pilot screen, K562-ABCB6 cells, flow cytometry, validation set (AID 588550;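 active = inhibition above the screen-wide mean plus 3 SD, about 51%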;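 also: 0% = DMSO wells and 100% = benzethonium chloride 70 µM positive control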); conditions: K562-ABCB6 porphyrin accumulation, 1 h, at 10 µM, stronger effect = higher value
ATP-binding cassette sub-family B member 6 (Homo sapiens), sequence (Q9NP58 whole entry, looked up): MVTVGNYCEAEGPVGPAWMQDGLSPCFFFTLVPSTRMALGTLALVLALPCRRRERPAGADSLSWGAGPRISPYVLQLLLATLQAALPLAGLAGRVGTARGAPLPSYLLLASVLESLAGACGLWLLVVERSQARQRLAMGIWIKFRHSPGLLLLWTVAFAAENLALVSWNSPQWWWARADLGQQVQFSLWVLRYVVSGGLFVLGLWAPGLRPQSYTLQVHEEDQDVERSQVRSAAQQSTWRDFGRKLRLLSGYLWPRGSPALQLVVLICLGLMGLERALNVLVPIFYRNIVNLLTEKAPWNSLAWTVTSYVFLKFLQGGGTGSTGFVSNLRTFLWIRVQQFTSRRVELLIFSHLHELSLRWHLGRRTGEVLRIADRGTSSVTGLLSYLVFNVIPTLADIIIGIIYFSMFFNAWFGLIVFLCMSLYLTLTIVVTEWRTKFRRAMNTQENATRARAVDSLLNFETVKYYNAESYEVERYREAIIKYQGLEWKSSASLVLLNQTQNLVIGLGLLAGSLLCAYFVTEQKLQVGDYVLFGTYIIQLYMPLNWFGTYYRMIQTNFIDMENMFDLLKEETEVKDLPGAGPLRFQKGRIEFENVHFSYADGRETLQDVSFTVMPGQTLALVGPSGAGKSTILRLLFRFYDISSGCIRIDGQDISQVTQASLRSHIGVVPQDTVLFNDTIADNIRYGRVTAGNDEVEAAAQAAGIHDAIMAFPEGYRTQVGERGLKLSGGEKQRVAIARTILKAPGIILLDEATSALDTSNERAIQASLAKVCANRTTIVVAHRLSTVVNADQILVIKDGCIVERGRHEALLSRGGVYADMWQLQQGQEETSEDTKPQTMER

[15] = promoters of myeloid differentiation in arrested cells, primary screen, cell-based, GFP/MAC1 double positive, flow cytometry, validation set (AID 588685;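 active = differentiation response of at least 50%, scaled between solvent and reference control, from cells with both markers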;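 also: compound exposure lasts four days before antibody staining and flow analysis; 0% = DMSO wells and 100% = 5 µM fulvestrant positive control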); conditions: ER-HoxA9 marrow cells, stronger effect = higher value, normalized: vehicle 0, fulvestrant 100

CC(CCc1ccccc1)NCC(O)c1ccc(O)c(C(N)=O)c1 (stereo not given)
inactive: percent of DMSO control GFP [1] 99.5% | GFP response vs DMSO [2] 98.9% | percent response of DMSO control [3] 107% | GFP response vs DMSO [4] 109% | GFP response, % of DMSO [5] 105% | vesicle binding response [6] 175% | inhibition [7] -2.11% | superoxide response (% of plate) [8] 97.6% | aptamer binding inhibition [9] 0% | inhibition [10] -4.92% | response [11] -3.48% | binding (% of control) [12] 101% | efflux inhibition (fraction of control) [13] -0.2 | inhibition [14] 9% | differentiation response [15] -6.66%
52.5%: double positive events [6]

O=C(/C=C/c1ccc(Cl)cc1)NCCc1ccccc1
54.1%: double positive events [6]
inactive: percent of DMSO control GFP [1] 102% | GFP response vs DMSO [2] 92.8% | percent response of DMSO control [3] 97.9% | GFP response vs DMSO [4] 97.4% | GFP response, % of DMSO [5] 97.5% | vesicle binding response [6] 270% | inhibition [7] 2.56% | superoxide response (% of plate) [8] 106% | aptamer binding inhibition [9] -1% | inhibition [10] -7.53% | response [11] 2.01% | binding (% of control) [12] 98.2% | efflux inhibition (fraction of control) [13] -0.09 | inhibition [14] 7% | differentiation response [15] -5.05%

CC(C)CC(NC(=O)C(NC(=O)OC(C)(C)C)C(C)C)C(=O)NC(CCC(=O)OCc1ccccc1)C(N)=O (stereo not drawn) (Boc-Val-Leu-Glu(OBn)-NH2; configuration not given here)
inactive: percent of DMSO control GFP [1] 99.6% | GFP response vs DMSO [2] 98.9% | percent response of DMSO control [3] 95.9% | GFP response vs DMSO [4] 84.3% | GFP response, % of DMSO [5] 93.1% | vesicle binding response [6] 186% | inhibition [7] 3.49% | superoxide response (% of plate) [8] 94.3% | aptamer binding inhibition [9] 0% | inhibition [10] 2.78% | response [11] -7.35% | binding (% of control) [12] 101% | efflux inhibition (fraction of control) [13] 0.41 | inhibition [14] 11% | differentiation response [15] 22.4%
65%: double positive events [6]

CC(C)(C)NC[C@H](O)COc1nsnc1N1CCOCC1
inactive: percent of DMSO control GFP [1] 94.4% | GFP response vs DMSO [2] 136% | percent response of DMSO control [3] 108% | GFP response vs DMSO [4] 78.7% | GFP response, % of DMSO [5] 93.1% | vesicle binding response [6] 173% | inhibition [7] 17.1% | superoxide response (% of plate) [8] 91.1% | aptamer binding inhibition [9] 3% | inhibition [10] -3.6% | response [11] 4.73% | binding (% of control) [12] 96.3% | efflux inhibition (fraction of control) [13] 0.05 | inhibition [14] 9% | differentiation response [15] -0.82%
70.5%: double positive events [6]

COc1ccc(OCC(=O)N2c3ccc(C)cc3C3CN(C)CCC32)cc1 (stereo not given)
inactive: percent of DMSO control GFP [1] 104% | GFP response vs DMSO [2] 101% | percent response of DMSO control [3] 105% | GFP response vs DMSO [4] 98.4% | GFP response, % of DMSO [5] 96.1% | vesicle binding response [6] 238% | inhibition [7] 10% | superoxide response (% of plate) [8] 90.6% | aptamer binding inhibition [9] -10% | inhibition [10] -6.29% | response [11] -0.64% | binding (% of control) [12] 106% | efflux inhibition (fraction of control) [13] 0.33 | inhibition [14] 5% | differentiation response [15] 32.1%
69.1%: double positive events [6]

C/C(=N/N1CCN(Cc2cccc3ccccc23)CC1)c1cccnc1
inactive: percent of DMSO control GFP [1] 101% | GFP response vs DMSO [2] 102% | percent response of DMSO control [3] 98.8% | GFP response vs DMSO [4] 99.4% | GFP response, % of DMSO [5] 96.6% | vesicle binding response [6] 182% | inhibition [7] -1.17% | superoxide response (% of plate) [8] 102% | aptamer binding inhibition [9] 1% | inhibition [10] 6.25% | response [11] -3.49% | binding (% of control) [12] 100% | efflux inhibition (fraction of control) [13] 0.25 | inhibition [14] 5% | differentiation response [15] 9.49%
58.2%: double positive events [6]

Cc1cnc(C(=O)N2CCCC(C(=O)c3ccc(Cl)cc3C)C2)cn1 (stereo not given)
inactive: percent of DMSO control GFP [1] 104% | GFP response vs DMSO [2] 99.9% | percent response of DMSO control [3] 105% | GFP response vs DMSO [4] 96.4% | GFP response, % of DMSO [5] 101% | vesicle binding response [6] 175% | inhibition [7] -2.11% | superoxide response (% of plate) [8] 109% | aptamer binding inhibition [9] 2% | inhibition [10] 21.9% | response [11] 2.89% | binding (% of control) [12] 101% | efflux inhibition (fraction of control) [13] 0.18 | inhibition [14] -25% | differentiation response [15] -18%
50%: double positive events [6]

O=[N+]([O-])c1cc(/C=N/n2cnnc2)ccc1N1CCCC1
inactive: percent of DMSO control GFP [1] 100% | GFP response vs DMSO [2] 99.9% | percent response of DMSO control [3] 97.9% | GFP response vs DMSO [4] 95.4% | GFP response, % of DMSO [5] 101% | vesicle binding response [6] 182% | inhibition [7] 10.9% | superoxide response (% of plate) [8] 105% | aptamer binding inhibition [9] 6% | inhibition [10] 5.45% | response [11] -0.97% | binding (% of control) [12] 96.4% | efflux inhibition (fraction of control) [13] -0.43 | inhibition [14] 3% | differentiation response [15] -8.27%
60.8%: double positive events [6]

CO/N=C(\C(=O)N[C@@H]1C(=O)N2C(C(=O)O)=C(COC(C)=O)CS[C@H]12)c1csc(N)n1 (stereo in doubt)
inactive: percent of DMSO control GFP [1] 95.8% | GFP response vs DMSO [2] 99.9% | percent response of DMSO control [3] 94.9% | GFP response vs DMSO [4] 90.3% | GFP response, % of DMSO [5] 93.4% | vesicle binding response [6] 224% | inhibition [7] 5.36% | superoxide response (% of plate) [8] 93.9% | aptamer binding inhibition [9] 3% | inhibition [10] 2.47% | response [11] -3.75% | binding (% of control) [12] 97.5% | efflux inhibition (fraction of control) [13] -0.09 | inhibition [14] 11% | differentiation response [15] 6.26%
61.1%: double positive events [6]

CC(=O)OCC(=O)[C@@]12OC3(CCCC3)O[C@@H]1C[C@H]1[C@@H]3CCC4=CC(=O)C=C[C@]4(C)[C@@]3(F)[C@@H](O)C[C@@]12C
inactive: percent of DMSO control GFP [1] 98.5% | GFP response vs DMSO [2] 96.9% | percent response of DMSO control [3] 99.8% | GFP response vs DMSO [4] 106% | GFP response, % of DMSO [5] 101% | vesicle binding response [6] 173% | inhibition [7] -12.4% | superoxide response (% of plate) [8] 97% | aptamer binding inhibition [9] 2% | inhibition [10] 26.6% | response [11] -4.26% | binding (% of control) [12] 96.4% | inhibition [14] 6% | differentiation response [15] -3.43%
61.4%: double positive events [6]
active: efflux inhibition (fraction of control) [13] 0.9
